Data published in PubChem BioAssay AID588382 (National Center for Advancing Translational Sciences (NCATS), 2011).
In all, about 1,300 compounds went through this assay and about 150 (12%) were called active. About 30% were inconclusive and are not listed. The call rests on the fitted dose curve; in most records, active means well fitted cell-killing curve with a large enough effect; inconclusive means small, poorly fitted or top-dose-only effect, or effect the other way; inactive means flat fitted curve, though single readings scatter. Only a selection was taken, and actives are over-represented in it overall.

Assay: qHTS of small molecules that selectively kill Giardia lamblia: Hit Validation in HepG2 cytotox;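 further: compound exposure lasted overnight at 37 deg C; nearly all actives have a fitted effect of over 55% in size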;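 on activity change, negative = cytotoxicity: viability measured as cellular ATP by ATPLite luminescence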
Conditions: cell viability; Potency: HepG2 cytotoxicity; series mostly up to 38.3 µM; activity change, negative = cytotoxicity: at the top concentration
Summary of the method: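 Counterscreen cytotoxicity: ATPLite luminescence (15 min, room temperature) measured in HepG2 cells exposed overnight at 37 deg C to pin-transferred compound (23 nL) after overnight pre-incubation.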
On the % scale 0 is the no-effect control and ±100 the full control effect; potency means the concentration at half of the fitted maximal effect.

Structure (SMILES) | activity change, negative = cytotoxicity | Potency
CCc1nc2cc([N+](=O)[O-])c([N+](=O)[O-])cc2[nH]1 | 17.5% (inactive) | 
COc1ccc(OC)c(CCNC(=O)CSc2ccsc2[N+](=O)[O-])c1 | -0.302% (inactive) | 
O=C(NCCO)c1ccc2c3n(nc2c1)-c1ccccc1CO3 |  | 2.93 µM (active)
O=c1c([N+](=O)[O-])cccn1Cc1ccc(F)cc1Cl | -5.01% (inactive) | 
COc1cc(/C=C2\SC(=O)N(c3ccc(Cl)cc3)C2=O)cc([N+](=O)[O-])c1O | 10.2% (inactive) | 
Nc1ccc[n+](CC(=O)c2ccc(F)cc2)c1 |  | 1.65 µM (active)
NNC(=O)c1cccc(Cn2cc(Br)c([N+](=O)[O-])n2)c1 | 17.3% (inactive) | 
COc1ccc(-c2cc(=O)c3ccccc3o2)cc1 | -16% (inactive) | 
CN(C)c1ccc(C2Nc3cccc4cccc(c34)N2)cc1 | -11.1% (inactive) | 
Cc1c[nH]c(=O)c([N+](=O)[O-])c1 | 10.6% (inactive) | 
COc1cc(/C=C2\SC(=O)N(Cc3ccc(Cl)cc3)C2=O)cc([N+](=O)[O-])c1O | -0.415% (inactive) | 
S=C(NCCc1ccccc1)N/N=C/c1cccs1 | -10.3% (inactive) | 
Cc1cccc(-n2nc([N+](=O)[O-])c(=NCc3cccnc3)n2O)c1 | 1.38% (inactive) | 
COc1ccc(Cn2cnc([N+](=O)[O-])c2)cc1[N+](=O)[O-] | 12.6% (inactive) | 
O=[N+]([O-])c1nn(-c2ccccc2)n(O)c1=NCCc1ccccc1 | 18.6% (inactive) | 
Cc1cc(C)c2sc(NC(=O)c3ccc([N+](=O)[O-])o3)nc2c1 | -15% (inactive) | 
COc1cc2c(cc1OC)CN(C(=O)c1ccc([N+](=O)[O-])o1)CC2 | -5.91% (inactive) | 
O=C(NN1C(=O)c2ccccc2NC1c1ccc([N+](=O)[O-])o1)c1ccccc1 (stereo unspecified) | -1.31% (inactive) | 
O=c1c([N+](=O)[O-])cccn1Cc1ccccc1Cl | 1.04% (inactive) | 
CCCCC(=O)Nc1ncc([N+](=O)[O-])s1 | 5.49% (inactive) | 
Cc1ccc(NC(=O)COc2cccnc2[N+](=O)[O-])cc1S(=O)(=O)N1CCCCC1 | -2.65% (inactive) | 

Structure (SMILES) | activity change, negative = cytotoxicity | Potency
Cn1cc([N+](=O)[O-])c(C(=O)Nc2sc3c(c2C#N)CCC3)n1 |  | 2.33 µM (active)
O=C(O)C1CCN(c2ccccc2[N+](=O)[O-])CC1 | 11.1% (inactive) | 
CN(C)c1ccc(/C=C(/NC(=O)c2ccccc2)C(=O)N/N=C/c2ccc([N+](=O)[O-])c(O)c2)cc1 | 9.79% (inactive) | 
Cc1cnc([N+](=O)[O-])n1CCOC(=O)NC(=O)c1cccc(F)c1 | 9.9% (inactive) | 
O=C(CSc1ccsc1[N+](=O)[O-])NCc1ccccc1 | 23.3% (inactive) | 
CCOC(=O)c1c(C)[nH]c2c1-c1ccccc1C(=O)C2=O |  | 2.61 µM (active)
Cc1cc(=O)oc2cc(O)c(N=Nc3ccccc3)cc12 | -10.3% (inactive) | 
CC(=O)NC(Cc1ccc(F)cc1)C(=O)NC1CCN(c2ncccc2[N+](=O)[O-])CC1 (stereo unspecified) | 8.79% (inactive) | 
COCCNC(=O)/C(C#N)=C/c1ccc(O)c([N+](=O)[O-])c1 | 9.93% (inactive) | 
CN1C(=O)/C(=C/c2cccc(Cl)c2)Sc2ccc(C(=O)N3CCCC3)cc21 | -2.18% (inactive) | 
O=c1sc(N2CCN(c3ccc(F)cc3)CC2)nc2ccsc12 | 21.6% (inactive) | 
CC(C)OC(=O)Nc1ccc2c(c1)N(C(=O)N1CCN(C)CC1)c1ccccc1CC2 |  | 0.521 µM (active)
O=C(c1ccc(CSc2nc3ccncc3[nH]2)cc1)N1CCCCCC1 |  | 0.927 µM (active)
O=[N+]([O-])c1cccc2nc3ccccc3c(NCCCn3ccnc3[N+](=O)[O-])c12 |  | 0.0736 µM (active)
Cc1ccccc1C(=O)N/N=C/c1ccc([N+](=O)[O-])s1 |  | 18.5 µM (active)
O=c1[nH]c2cccnc2n1-c1ccc([N+](=O)[O-])cc1 | 17% (inactive) | 
COc1cc(/C=C2\SC(=O)N(Cc3ccc(F)cc3)C2=O)cc([N+](=O)[O-])c1O | -2.93% (inactive) | 
Cc1cccc(N2CCN(Cc3ccc([N+](=O)[O-])o3)CC2)c1C | 13.8% (inactive) | 
FC(F)(F)c1ccc2c(c1)N1CCCC1CN2 (stereo unspecified) | 0.308% (inactive) | 
O=[N+]([O-])c1ccc(Oc2cccc(Br)c2)c2ccncc12 | 9.74% (inactive) | 
O=C(CN1C(=O)c2ccccc2S1(=O)=O)c1ccc2c(c1)OCCO2 |  | 2.07 µM (active)

Structure (SMILES) | activity change, negative = cytotoxicity | Potency
O=C(Cc1c(F)cccc1Cl)Nc1ncc([N+](=O)[O-])s1 | -17.9% (inactive) | 
O=C(Nc1nnc(SCC(=O)N2CCOCC2)s1)c1ccccc1 |  | 2.33 µM (active)
Cc1ccc(-n2c(C)cc(C(=O)COc3cccnc3[N+](=O)[O-])c2C)cc1 | 12.6% (inactive) | 
C[C@@H]1CN([C@H](C)CO)C(=O)c2cc(NC(=O)Nc3ccc4c(c3)OCO4)ccc2O[C@H]1CN(C)Cc1ccncc1 | 8.98% (inactive) | 
CCn1cnc2c([N+](=O)[O-])c(NS(=O)(=O)c3ccc(C)cc3)ccc21 | -5.57% (inactive) | 
O=[N+]([O-])c1ccc(COn2nnc3ccccc32)cc1 | 3.37% (inactive) | 
O=C(N/N=C/c1ccc([N+](=O)[O-])o1)C1CC1 | -6.15% (inactive) | 
COc1ccc(C(C)=O)cc1COc1cccnc1[N+](=O)[O-] | 4.35% (inactive) | 
COc1ccccc1C1C([N+](=O)[O-])=CC([N+](=O)[O-])=CN1C (stereo unspecified) | 15.2% (inactive) | 
CCOC(=O)CSc1ccc(C(=O)NCCCN2CCOCC2)cc1[N+](=O)[O-] | 1.58% (inactive) | 
O=C(Nc1ccc(N2CCCCC2)cc1)c1ccc([N+](=O)[O-])o1 |  | 13.1 µM (active)
CCCCNC(=O)/C(=C\c1ccc([N+](=O)[O-])o1)NC(=O)c1ccccc1 | 14.1% (inactive) | 
O=C(c1ccc([N+](=O)[O-])o1)N1CCc2ccccc21 | 7.1% (inactive) | 
O=C(NC1CCS(=O)(=O)C1)c1ccc(N2CCCCC2)c([N+](=O)[O-])c1 (stereo unspecified) | 20.8% (inactive) | 
Cn1c(=O)c(=O)n(C)c2cc([N+](=O)[O-])c(N3CCOCC3)cc21 | -8.79% (inactive) | 
CC(C)c1ccc(N=c2c([N+](=O)[O-])nn(-c3ccc4c(c3)OCCO4)n2O)cc1 | -4% (inactive) | 
CC(C)(C)C1C/C(=C/c2ccccn2)C(=O)/C(=C/c2ccccn2)C1 (stereo unspecified) |  | 0.585 µM (active)
CC(NC(=O)COc1cccnc1[N+](=O)[O-])c1ccc(Cl)cc1Cl (stereo unspecified) | 8.39% (inactive) | 
COc1ccc(-c2cn3cc([N+](=O)[O-])ccc3n2)cc1OC | -4.09% (inactive) | 
